In the library only some 10% were active in any assay of this set; here they are far more common.
HEK293 tox: kills HEK 293 cells; HEK 293 viability, ATP luminescence (CellTiter-Glo), 48-72 h; Potency, µM (highest dose often 115 µM), for the others: at the highest dose activity change, negative = cytotoxicity, most hits filed as inhibitors; hit rate 6.6% among 94,000; AID 1345083; also: % is scaled to controls: 0 for no effect and ±100 for the full control effect; nearly all actives have a fitted effect of over 60% in size
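HEK 293 cells seeded at 250 cells/well were exposed to compound for 48 or 72 hr at 37 degree Celsius. Viability taken as ATP content by CellTiter-Glo luminescence.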
NPR1 antag: blocks ANP-stimulated signaling of human Npr1 receptor; P16066; HEK293 hNpr1 GloSensor cGMP, ANP-stimulated luminescence; Potency, µM (titrated, usually from 46.3 µM), without a hit: at the top dose activity change, negative = inhibition, usual class: inhibitors; hit rate 1.6% among 76,000; calls by dose curve; also: % is scaled to controls: 0 for no effect and ±100 for the full control effect; nearly all actives have a fitted effect of over 60% in size
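Compound pre-incubated 30 min at room temperature on GloSensor-loaded HEK293 cells stably carrying hNpr1 and the pGS-40F cGMP biosensor. Stimulation uses hNppA at 0.1 nM final; luminescence is taken at baseline and 20 min post-agonist.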
GPT2 inh: inhibitors of human GPT2 alanine aminotransferase. Q8TD30. Potency, µM (top dose mostly 57.7 µM), for inactives: at the top dose activity change, negative = inhibition, most hits filed as inhibitors. hit rate 0.25% among 100,000. Recombinant GPT2, coupled pyruvate oxidase/HRP Amplex Red fluorescence; also: % is scaled to controls: 0 for no effect and ±100 for the full control effect; nearly all actives have a fitted effect of over 60% in size
Target sequence (Q8TD30 whole entry, looked up): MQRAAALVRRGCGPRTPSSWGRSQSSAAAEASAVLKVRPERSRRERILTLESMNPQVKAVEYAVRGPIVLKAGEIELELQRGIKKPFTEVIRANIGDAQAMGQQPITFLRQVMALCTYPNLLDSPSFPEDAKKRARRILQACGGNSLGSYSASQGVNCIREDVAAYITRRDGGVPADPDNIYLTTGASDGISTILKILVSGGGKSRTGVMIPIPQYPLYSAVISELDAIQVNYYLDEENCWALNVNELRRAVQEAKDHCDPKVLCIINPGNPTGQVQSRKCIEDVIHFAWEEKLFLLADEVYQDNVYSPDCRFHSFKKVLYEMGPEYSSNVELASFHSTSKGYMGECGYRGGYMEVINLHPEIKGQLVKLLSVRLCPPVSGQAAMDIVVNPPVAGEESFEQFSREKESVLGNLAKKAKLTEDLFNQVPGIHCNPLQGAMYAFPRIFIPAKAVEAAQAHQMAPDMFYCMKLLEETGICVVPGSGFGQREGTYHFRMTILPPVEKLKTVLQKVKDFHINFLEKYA
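Fluorescence read-out: pyruvate from GPT2 turnover coupled to pyruvate oxidase, HRP and Amplex Red (0.2mM ThPP, 0.2U/mL PO and HRP, 50uM Amplex final). Substrates 250uM a-KG, 2mM L-alanine; enzyme 10ng/uL; 30 min RT.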
3T3 cytotox: cytotoxic compounds in NIH 3T3 cells | NIH 3T3 viability, CellTiter-Glo ATP luminescence, 48-72 h | Potency, µM (top dose mostly 96.7 µM), for the others: at the highest dose activity change, negative = cytotoxicity, usual class: inhibitors | hit rate 4.3% among 94,000 | AID 1345082; also: % is scaled to controls: 0 for no effect and ±100 for the full control effect; nearly all actives have a fitted effect of over 55% in size
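Mouse fibroblast NIH 3T3 cells, 400 per well, received compound via pintool and were incubated for 48 or 72 hr prior to CellTiter-Glo ATP luminescence measurement.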
FLuc inh-1: blocks purified firefly luciferase enzyme activity; P08659; purified P. pyralis luciferase, luminescence, biochemical; Potency, µM (doses to about 115 µM), most hits filed as inhibitors; hit rate 2.5% among 76,000; AID 1347043; also: % is scaled to controls: 0 for no effect and ±100 for the full control effect; nearly all actives have a fitted effect of over 65% in size
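Luminescence read by CCD imaging after purified firefly luciferase (10nM final) was added to substrate buffer holding 10uM D-luciferin and 10uM ATP, pH 7.5, pre-dosed with compound.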
FLuc SDR -ATP: binders stabilizing firefly luciferase, without ATP; shares compounds with FLuc inh-1; Purified FLuc-C-HiBiT, Nano-Glo HiBiT luminescence, no ATP; Potency, µM (titrated, usually from 32.7 µM), without a hit: at the highest dose activation (signal gain), actives largely listed as activators; hit rate 7.8% among 1,300; also: nearly all actives have a fitted effect of over 55% in size
FLuc SDR ATP: stabilizes firefly luciferase with ATP present | shares compounds with FLuc inh-1 | purified FLuc-C-HiBiT + ATP, HiBiT complementation luminescence | Potency, µM (top dose mostly 32.7 µM), for the others: at the top dose activation (gain of signal), actives largely listed as activators | hit rate 8.7% among 1,300;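 also: signal reports ligand binding via conformational change of the enzyme rather than luciferase catalysis; % of control where 0% means no effect; nearly all actives have a fitted effect of over 55% in size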
FLuc inh-2: blocks firefly luciferase enzymatic activity. purified FLuc-C-HiBiT enzyme, luciferin luminescence. hit rate 42% among 1,300. AID 1963320. shares compounds with FLuc inh-1. Potency, µM (titrated, usually from 32.7 µM), without a hit: at the highest dose activity change, negative = inhibition, hits mostly inhibitors; also: % is scaled to controls: 0 for no effect and ±100 for the full control effect; nearly all actives have a fitted effect of over 70% in size
Starred values were filed as active, the others as inactive; i = inactive; ? = inconclusive; . = no result given; [ ] = remark or other dose. Unless noted, calls follow the shape of the dose curve; as a rule, active = well fitted curve in the direction sought with a large enough effect; inconclusive = small, poorly fitted or top-dose-only effect, or another doubt; inactive = no such curve, though single readings can be large; an effect the other way counts as inactive or inconclusive. Potency is read from the fitted curve at half-maximal effect.

SMILES	HEK293 tox	NPR1 antag	GPT2 inh	3T3 cytotox	FLuc inh-1	FLuc SDR -ATP	FLuc SDR ATP	FLuc inh-2
COc1ccc(-c2noc([C@@H]3Cc4nc[nH]c4CN3C(=O)Nc3ccc(Cl)cc3)n2)cc1	?	-24.9%	i	?	12.6µM*	12.7%	8.4%	-13.2%
N#Cc1cccc(-c2c(C(=O)NC3CCCCC3)nc3sccn23)c1	-6.9%[172 µM]	.	i	-19.9%[138 µM]	.	.	.	.
OC[C@@H]1CNC[C@H]1C1CCN(Cc2ccncc2F)CC1	i	0.7%	i	-0.2%	i	.	.	.
COc1cccc(-c2cccc(COc3cnc4c(ccn4CC(=O)O)c3)c2)c1F	-11.6%[172 µM]	1.9%[70.6 µM]	0.4%[88.5 µM]	?	12.6µM*	18.1%[49.3 µM]	10.4%[49.3 µM]	12.8µM*
c1cn(C2CCSC2)c(-c2cc3n(n2)CCNC3)n1 (centres undefined)	-5.7%	-0.4%	?	-0.3%	i	.	.	.
O=C(c1cc2ccc3cccnc3c2[nH]1)N1CCCCC1	.	.	.	.	.	11.1µM*	?	1.57µM*
CC(C)CCNC(=O)c1cnc2c(c1)N(C(=O)Cc1cccc(C(F)(F)F)c1)CCC2	?	-0.9%[70.6 µM]	i	?	i	.	.	.
CC(C)CCNC(=O)c1ccc2c(c1)nc1n2CCCCC1	.	.	.	.	.	?	?	9.89µM*
COCc1cc(CNc2nccc(-c3ccccn3)n2)[nH]n1	-10.4%	3.6%	-6.6%	-14.3%	i	.	.	.
CC(C)(O)CCc1ccc(C(=O)NCCSc2ccccn2)cc1	?	-15.4%	2.9%	-36.3%	2.82µM*	16.1%	19.2%	?
Brc1ccccc1-n1ncc2c1ncn1nc(Cc3ccccc3)nc21	.	.	.	.	.	15.6%	10.4%	-10.7%
O=C1OC[C@@H]2CCN(Cc3ccc(F)c(F)c3)Cc3ccc(F)cc3N12	?	-2.9%[70.6 µM]	?	-26.5%[174 µM]	i	.	.	.
Cn1c(=O)n([C@H]2CCCN(C(=O)c3cccnc3)C2)c2ncccc21	-9.1%	.	i	-17.4%	.	.	.	.
COc1ccc(-c2ccc(C(=O)N3CCN(Cc4ccccc4)CC3)cc2)nn1	?	.	.	-29.7%	.	.	.	.
Cc1ccccc1Nc1n[nH]c(C(O)c2ccc3c(c2)CCO3)n1 (centres undefined)	?	-5.4%[70.6 µM]	?	?	i	.	.	.
COc1ccc(F)c(CN2CCCC(O)(CN(C)Cc3ccccc3)C2=O)c1 (centres undefined)	?	-3.1%	-41.3%	0.1%	i	.	.	.
CC(C)CCNC(=O)Cn1nc2n(c1=O)CCCCC2	-6.0%	1.1%	i	-14.9%	i	.	.	.
c1ccc(-c2noc(-c3ccc4ccccc4c3)n2)cc1	.	.	.	.	.	36.1%	?	0.7µM*
Fc1ccccc1-c1nnc([C@H]2CCN(Cc3cccc(Cl)c3)C2)o1	?	0.0%[70.6 µM]	i	-14.5%[138 µM]	i	.	.	.
CN1CCNc2cc(-c3ccc(N4CCOCC4)cc3)ncc2C1	?	-18.8%[70.6 µM]	1.5%[88.5 µM]	?	i	.	.	.
CCc1ccc(NC(=O)c2cc3ccccn3n2)cc1	.	.	.	.	.	?	?	1.76µM*
Fc1ccc(-c2cn3cc(Cc4ccccc4Cl)sc3n2)cc1	.	.	.	.	.	?	?	0.989µM*
O=C(Nc1nc2c(F)cc(F)cc2s1)c1ccc2c(c1)OCCO2	.	.	.	.	.	17.2%	15.4%	1.76µM*
c1coc(-c2nc3nccc(-c4ccc5c(c4)OCCCO5)n3n2)c1	?	?	i	?	1.26µM*	?	?	1.76µM*
O=C1COc2ccc(-c3ccsc3)nc2CN1Cc1ccc(C(F)(F)F)cc1	?	-21.2%[70.6 µM]	-15.3%[88.5 µM]	?	i	.	.	.

Screening data (PubChem BioAssay)
